# Experimental data: PubChem BioAssay (NCI)
# This is part of a sample that, as a whole, favours compounds with a hit. Of some 83,000 tested, about 20% had one in any assay.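 Note: values are percent growth. 100 is the growth of untreated cells, values between 100 and 0 indicate rising inhibition; between -100 and 0 indicates cell death.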 Unmarked numbers belong to inactive results. Calls of active or inactive are those of the source. Rule for the calls: active = growth percent below 10; inactive = the rest.
# Tested on: MDA-MB-468 breast
# Test: NCI-60 one-dose screen, 48 h (100 = growth as untreated, 0 = no growth, -100 = all killed)
# Conditions: 10 µM unless noted
row,SMILES,growth
1,C=C(C)[C@@H]1CC[C@]2(C(=O)OC)CC[C@]3(C)[C@H](CC[C@@H]4[C@@](C)(CCc5nn[nH]n5)[C@H](C(=C)C)CC[C@]43C)[C@@H]12,-7.51% [100 µM] (active)
2,O=[N+]([O-])c1ccc2c(c1)S(=O)c1cc([N+](=O)[O-])ccc1N2,94.8%
3,C#Cc1cc(OC)c(C(=O)Nc2ccc(F)cc2C(=O)Nc2cccc(S(=O)(=O)C(F)(F)F)c2)cn1,-31.3% (active)
4,Cn1c(=O)c2c(nc(Nc3cc(=O)[nH]c(=O)[nH]3)n2Cc2ccccc2)n(C)c1=O,84.7%
5,N#C/C(=C\c1cccc2cnccc12)N1N=NC2C=CC=CC21 (stereo unspecified),32.9%
6,CCN(CC)c1ccc2nc3ccc(N=Nc4ccc(N(C)C)cc4)cc3[n+](-c3ccccc3)c2c1,-65.6% (active)
7,CCCN(CCC)CCC(O)c1cc2c(c3ccccc13)CCCC2 (stereo unspecified),72.2%
8,C/C(Cc1ccc(Cl)cc1)=C(/c1ccc(Cl)cc1)c1ccc(OCCN(C)C)cc1,17.2%
9,C#CCOC(=O)C(N)CS (stereo unspecified),97.3%
10,Oc1c(Cl)cc(Cl)c2ccc(CN3CCCCC3)nc12,29.3%
11,O=C1OCC2=C1C(c1ccncc1)c1cc3c(cc1N2CCO)OCO3 (stereo unspecified),96.3%
12,COc1ccccc1/C=C1\COc2ccc(O)cc2C1=O,68.7%
13,O=[N+]([O-])c1ccc(Sc2ccncn2)c([N+](=O)[O-])c1,24%
14,CN(Cc1cc(Br)cc(Br)c1O)Cc1cc(Br)cc(Br)c1O,-1.21% (active)
15,COc1ccc(Nc2[nH]n3c(=O)cc(C)nc3c2C(N)=O)c(OC)c1,97.3%
16,CC(C)c1ncc([N+](=O)[O-])n1C,104%
17,N#Cc1c(-c2ccc(Cl)cc2)nc(NN=Cc2cccc(Cl)c2)nc1N1CCOCC1,85.1%
18,COc1cccc(NC(=O)c2cccc(C3CCc4c(cc(OC)c(OC)c4OC)O3)c2)c1 (stereo unspecified),71.5%
19,Cc1ccccc1-c1cc(-c2ccc(Br)s2)[nH]c(=O)c1C#N,96.4%
20,O=C(Nc1ccc(F)cc1)Nc1ccc(NC(=O)c2cc(Cl)nc3ccccc23)cc1,38.7%
21,COc1cc2c(c(O)c1Br)C(=O)c1c(O)cc(C[C@H](C)O)cc1[C@H]2[C@H]1c2cc(C[C@H](C)O)cc(O)c2C(=O)c2c1cc(OC)c(Br)c2O,-14.5% (active)
22,O=C1NC(=O)C(Cc2ccccc2)(Cc2ccccc2)N1,104%
23,CC(=O)Nc1ccc(NC(C)=O)c2c1C(=O)c1ccccc1C2=O,107%
24,Oc1c(N=Nc2nn[nH]n2)ccc2ccccc12,85.3%
25,O=c1c(N=Nc2nccs2)c(-c2ccccc2)[nH]n1-c1nc(-c2ccccc2)cs1,29%
26,COc1ccccc1N1CCN(C2=C(Cl)C(=O)c3ncccc3C2=O)CC1,-55.3% (active)
